This note sets out measurements from PubChem BioAssay (NCI).

Compounds without any hit were thinned out: in the full panel of roughly 83,000, 20% have a hit.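 Note: values are percent growth. 100 is the growth of untreated cells, values between 100 and 0 indicate rising inhibition; between -100 and 0 indicates cell death.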 Activity calls are given as the source filed them. Rule for the calls: active = growth percent below 10; inactive = the rest.

The subject of this assay is MDA-MB-435 melanoma. As to the kind of experiment: NCI-60 one-dose screen, 48 h (100 = growth as untreated, 0 = no growth, -100 = all killed). The conditions noted are these: 10 µM unless noted.
With `CCOP(=O)(Nc1ccc2c(c1)/C(=N/NC(N)=S)c1ccccc1-2)OCC`, the growth is 107% (inactive).
Consider `O=C(N/N=C\c1ccc(N(CCCl)CCCl)cc1Cl)c1cccnc1`, for which the growth is 104% (inactive).
Regarding `COC(=O)CCc1c[nH]c2ccc(N(CCCl)CCCl)cc12`, the growth is 74.1% (inactive).
On to `COc1cc(C=Nc2cccc(C(=O)O)c2)ccc1N(CCCl)CCCl`, for which the growth was 91.5% (inactive).
The result for `C/C(CC(C)(C)N1CC1)=N\NC(=O)Nc1cccc2ccccc12` reads 79.6% (inactive); that for `CCCCNC(c1ccc(Cl)cc1)C(O)c1ccc(Cl)cc1` (configuration not stated), 21.4% (inactive).
Regarding `O=C(O)CNC(=O)C(Cl)(Cl)Cl`, the growth is 97.8% (inactive).
For `CC1(C)[C@H](O)[C@H](F)C[C@@]2(C)Oc3ccc(C(=O)Nc4ccc5c(c4)NC(=O)C54CCN(CCCCC#N)CC4)cc3C[C@H]12`, the growth was 24.8% (inactive).
Turning to `COC(=O)[C@@H](C)C[C@H](Cc1ccccc1)NC(=O)c1csc([C@@H](C[C@H](C(C)C)N(C)C(=O)[C@@H](NC(=O)[C@H]2CCCCN2C)C(C)C)OC(C)=O)n1`, the growth is -54.7% (active).
For the molecule `N#CCCNc1ccccc1`, the growth is 98.9% (inactive).
The result for `CC[C@H](C)[C@H](NC(=O)[C@H]1CCCCN1C)C(=O)N(C)[C@H](CCc1nc(C(=O)N[C@@H](Cc2ccccc2)C[C@H](C)C(=O)OC)cs1)C(C)C` reads -39.4% (active); that for `COC(=O)[C@@H](C)C[C@H](Cc1ccccc1)NC(=O)c1csc([C@@H](C[C@H](C(C)C)N(C)C(=O)[C@@H](NC(=O)[C@H]2CCCCN2C)C(C(F)(F)F)C(F)(F)F)OC(C)=O)n1`, -46.1% (active).
